Values joined by “and” are separate entries in the source; they are usually repeats but may differ in a detail not shown here. Identical values can stand only once. Values without a mark were called inactive. Results filed as inconclusive are left out. Active and inactive are the calls of the source. The call rests on the fitted dose curve; in most records, active means well fitted curve in the direction sought with a large enough effect; inconclusive means small, poorly fitted or top-dose-only effect, or another doubt; inactive means no such curve, though single readings can be large; an effect the other way counts as inactive or inconclusive.

For assay [1], the system named is Zika virus NS2B-NS3 protease. Nature of the assay: Primary screen GU AMC qHTS for Zika virus inhibitors (AID 1347154). Further: nearly all actives have a fitted effect of over 70% in size. Further: potency means the concentration at half of the fitted maximal effect.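 On activity change, negative = inhibition: 0% = no-inhibitor control and -100% = no-enzyme control.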 A digest of the protocol: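 Unlinked Zika NS2B hydrophilic domain–NS3 protease complex at 25 nM in 10 mM Tris-HCl pH 8.0, 0.01% Tween 20, with an AMC peptide substrate. Fluorescence change (340/450 nm) over 15 min at room temperature, normalized to controls, fitted to 4-parameter Hill.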

The nature of assay [2]: Confirmatory screen NINDS Rhodamine qHTS for Zika virus inhibitors (AID 1347161). Further: nearly all actives have a fitted effect of over 60% in size. Further: potency means the concentration at half of the fitted maximal effect.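 On activity change, negative = inhibition: purified Zika NS2B-NS3 protease with linked NS2B cofactor domain and Rhodamine110 peptide substrate; plate controls were no-inhibitor control for no effect and no-enzyme control for full effect.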 A digest of the protocol:
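Single-chain NS2B-NS3 protease, 25 nM, pH 8.0; compounds preincubated 15 min. Activity: Rhodamine110 release from 1.5 microM substrate over 15 min, room temperature, data fitted to 4-parameter Hill.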

The nature of assay [3]: Vero cells viability qHTS for Zika virus inhibitors (AID 1347167). Further: potency means the concentration at half of the fitted maximal effect. The method in brief: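 qHTS titration; 24-48 h compound exposure, 37 degrees C/5% CO2; DMEM, 4% FBS; CellTiter Glo ATP luminescence.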
The nature of assay [4]: Tertiary RLuc qRT-PCR qHTS assay for Zika virus inhibitors (AID 1347169). Further: nearly all actives have a fitted effect of over 55% in size. Further: potency means the concentration at half of the fitted maximal effect. On activity change, negative = inhibition: top concentration of the series differs between compounds; on the % scale 0 is the no-effect control and ±100 the full control effect. A digest of the protocol:
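Orthogonal cell-based infection assay using recombinant ZIKV-RLuc (Cambodian) in Vero cells; compound added prior to virus at MOI 1-2. Incubation lasts 48-72 hrs at 37 degrees C before live-cell Renilla substrate is added and luminescence measured.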

Assay [5] in a line: qHTS to identify inhibitors of the type 1 interferon - major histocompatibility complex class I in skeletal muscle: primary screen against the NCATS Pharmaceutical Collection (AID 1347407).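 Further: luminescence of HiBiT knocked into endogenous HLA-B as interferon-induced MHC class I level; on the % scale 0 is the no-effect control and ±100 the full control effect.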 The method in brief:
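Cells were seeded with 4 ng/ml IFN-beta, incubated 1 h, then dosed with compounds over eight 1:5 steps up to 46 uM final. After 24 h at 37 C, HiBiT lytic reagent was added and luminescence read after 10 min lysis in the dark.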

The nature of assay [6]: qHTS to identify inhibitors of the type 1 interferon - major histocompatibility complex class I in skeletal muscle: primary screen against the NCATS Mechanism Interrogation Plate v5.0 (MIPE) Libary (AID 1347411).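 Further: plate controls were vehicle for no effect and reference inhibitor for full effect; nearly all actives have a fitted effect of over 65% in size.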 A digest of the protocol: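 Seed engineered human myoblasts (HLA-B HiBit) in medium without dexamethasone containing 4 ng/ml IFN-beta; after 1 hr add compound titrations (top 46 uM final). Incubate 24 hrs at 37 C, lyse 10 min with HiBiT reagent, read luminescence.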

Assay [7] deals with Protein phosphatase 1D (Homo sapiens) (UniProt O15297). Nature of the assay: RapidFire Mass Spectrometry qHTS Assay for Modulators of WT P53-Induced Phosphatase 1 (WIP1) (AID 1347424).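 Further: plate controls were DMSO wells for no effect and GSK830371 inhibitor control at 10 µM for full effect.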 A digest of the protocol:
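RapidFire MS readout of dephosphorylated VEPPL-S-QETFS product, with 1 uM isotope-labelled peptide standard. Reaction: 10 nM WIP1, 2 uM phosphopeptide substrate, 5 min, room temperature, after 1 h compound preincubation; stopped with 0.5% formic acid.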

Assay [8] shares this target. Nature of the assay: Rhodamine-PBP qHTS Assay for Modulators of WT P53-Induced Phosphatase 1 (WIP1) (AID 1347425). Further: % of control where 0% means no effect. A digest of the protocol:
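WIP1 (5 nM final) was preincubated with compound for 1 hour at room temperature. It then dephosphorylated 10 uM VEPPL-pS-QETFS peptide in Tris-HCl pH 7.5 with 30 mM MgCl2. Released Pi was detected by 10 uM Rh-PBP fluorescence (ex 525/em 598 nm) read at 1-min intervals for 11 min, as delta f1 - f0.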

The test system of assay [9] is Zika virus NS2B-NS3 protease (unlinked complex). Nature of the assay: Primary screen GU Rhodamine qHTS for Zika virus inhibitors: Unlinked NS2B-NS3 protease assay (AID 1347159). Further: nearly all actives have a fitted effect of over 60% in size. Further: potency means the concentration at half of the fitted maximal effect. A digest of the protocol:
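In dose–response format, inhibition of unlinked protease (25 nM) was measured with 1.5 microM bis-peptide Rhodamine110 substrate. Aprotinin served as the intraplate control.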

The nature of assay [10]: Primary qHTS for inhibitors of La Crosse Virus (LACV) - induced cell death in SH-SY5Y cells (AID 1508616).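 Further: top concentration of the series differs between compounds; 0% = infected DMSO wells and 100% = uninfected DMSO wells; higher means more rescue of cells from virus-induced death.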 A digest of the protocol: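 SH-SY5Y, 6000 cells/well; cpd via pin tool in DMSO; LACV 0.01 MOI; 6 d 37C 5% CO2; ATPLite, 5 min RT; luminescence normalized to ±virus DMSO controls.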
Assay [11] is described as follows: Confirmatory screen GU Rhodamine qHTS for Zika virus inhibitors qHTS (AID 1347157).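 Further: plate controls were no-inhibitor wells for no effect and no-enzyme wells for full effect; nearly all actives have a fitted effect of over 70% in size.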 The method in brief:
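Buffer 10 mM Tris-HCl pH 8.0, 0.01% Tween 20. Unlinked protease 25 nM; compound preincubation 15 min, RT, protected from light. Substrate Rhod110, 1.5 microM; ~15% conversion in 15 min.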

For assay [12], the target named is Lysine-specific demethylase 5B (Homo sapiens) (UniProt Q9UGL1). In words: Optimization screen for KDM5B Histone Demethylases FDH coupled qHTS against the LOPAC library (AID 1347166). Further: 0% is about no effect. Particulars: KDM5B demethylation, FDH-coupled NADH fluorescence (FDH is formaldehyde dehydrogenase); at 57.5 µM (top of the series). A digest of the protocol:
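KDM5BDeltaAP (200nM final) in 50mM HEPES pH 7.5, 0.01% Tween-20 was preincubated with compound for 10 min at room temperature. A substrate mix of 12.5uM H3K4Me3, 25uM a-ketoglutarate, ascorbate, Fe2+, NAD+ and formaldehyde dehydrogenase was then added. NADH fluorescence (340/450 nm) was read initially and after 30 min.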

Assay [13] is described as follows: qHTS for inhibitors of adenylyl cyclases using a fission yeast platform: a pilot screen against the NCATS LOPAC library (AID 1347410).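 Further: plate controls were DMSO vehicle for no effect and DPI positive control for full effect.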 A digest of the protocol:
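Growth medium went into the plates first, then compounds were pinned (final up to 57 µM), then CHP2027 yeast were added. Plates were incubated overnight (18 h) at 30C in the dark, and GFP was measured by laser scanning cytometry.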

Assay [14] in a line: Validation qHTS assay for inhibitors of Activation Induced Cytidine Deaminase (AID): UDG Counterscreen signal (AID 1347427). Further: 0% is about no effect. A digest of the protocol:
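Fluorescence at 560 nm excitation, 665 nm emission reports UDG signal after 250 mM NaOH (2x) addition and 30 min. Enzymes (AID 1 uM, UDG 2 U/mL, at 4/3x) preincubated 10 min with compound, then 4 h with 4x 250 nM DJC20/DJC23 substrate at room temperature.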

In assay [15] the target is Single-stranded DNA cytosine deaminase (Homo sapiens) (UniProt Q9GZX7). In words: Validation qHTS assay for inhibitors of Activation Induced Cytidine Deaminase (AID): AID signal (AID 1347429). Further: on the % scale 0 is the no-effect control and ±100 the full control effect. A digest of the protocol:
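Steps: dispense AID with UDG; pin-transfer compound up to 114 uM final; add DJC20/DJC23 substrate and hold 4 hr at room temperature; add NaOH, hold 30 min; read FRET signal (540/590 nm).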

In assay [16] the test system is Zika virus NS2B-NS3 protease (linked construct). Nature of the assay: Primary screen NINDS Rhodamine qHTS for Zika virus inhibitors (AID 1347160). Further: nearly all actives have a fitted effect of over 55% in size. On activity change, negative = inhibition: on the % scale 0 is the no-effect control and ±100 the full control effect. Particulars: outcome: dose series up to 57.1 µM unless noted. The method in brief:
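Each compound, titrated, sat 15 min with 25 nM linked protease before 1.5 microM Rhodamine110 substrate went in. Fluorescence gain over the next 15 min, in pH 8.0 Tris with Tween 20, gave Hill-fitted curves.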

Protein phosphatase 1D (Homo sapiens), sequence (O15297 whole entry, looked up): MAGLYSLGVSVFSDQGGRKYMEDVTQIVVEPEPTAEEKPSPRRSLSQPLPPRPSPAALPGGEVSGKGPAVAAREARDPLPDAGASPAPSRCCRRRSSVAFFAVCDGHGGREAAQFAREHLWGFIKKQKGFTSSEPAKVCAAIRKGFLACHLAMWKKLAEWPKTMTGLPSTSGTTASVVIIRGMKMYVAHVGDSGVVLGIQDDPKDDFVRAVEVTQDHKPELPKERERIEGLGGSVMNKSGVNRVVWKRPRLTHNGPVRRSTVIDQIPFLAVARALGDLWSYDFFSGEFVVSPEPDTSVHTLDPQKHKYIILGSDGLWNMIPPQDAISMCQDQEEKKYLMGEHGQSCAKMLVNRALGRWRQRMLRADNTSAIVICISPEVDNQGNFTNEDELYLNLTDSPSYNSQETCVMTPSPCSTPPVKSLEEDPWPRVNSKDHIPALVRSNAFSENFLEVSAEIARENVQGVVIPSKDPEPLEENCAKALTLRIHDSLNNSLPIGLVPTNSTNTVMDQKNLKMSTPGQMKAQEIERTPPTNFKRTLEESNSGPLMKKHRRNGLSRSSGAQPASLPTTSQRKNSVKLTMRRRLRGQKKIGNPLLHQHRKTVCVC
Single-stranded DNA cytosine deaminase (Homo sapiens), sequence (Q9GZX7 whole entry, looked up): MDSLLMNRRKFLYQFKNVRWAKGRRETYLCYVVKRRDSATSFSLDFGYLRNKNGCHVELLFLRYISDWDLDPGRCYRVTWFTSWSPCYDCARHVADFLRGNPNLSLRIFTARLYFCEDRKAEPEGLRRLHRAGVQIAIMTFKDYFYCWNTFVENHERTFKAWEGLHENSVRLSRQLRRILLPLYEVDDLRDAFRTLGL
Lysine-specific demethylase 5B (Homo sapiens), sequence (Q9UGL1 whole entry, looked up): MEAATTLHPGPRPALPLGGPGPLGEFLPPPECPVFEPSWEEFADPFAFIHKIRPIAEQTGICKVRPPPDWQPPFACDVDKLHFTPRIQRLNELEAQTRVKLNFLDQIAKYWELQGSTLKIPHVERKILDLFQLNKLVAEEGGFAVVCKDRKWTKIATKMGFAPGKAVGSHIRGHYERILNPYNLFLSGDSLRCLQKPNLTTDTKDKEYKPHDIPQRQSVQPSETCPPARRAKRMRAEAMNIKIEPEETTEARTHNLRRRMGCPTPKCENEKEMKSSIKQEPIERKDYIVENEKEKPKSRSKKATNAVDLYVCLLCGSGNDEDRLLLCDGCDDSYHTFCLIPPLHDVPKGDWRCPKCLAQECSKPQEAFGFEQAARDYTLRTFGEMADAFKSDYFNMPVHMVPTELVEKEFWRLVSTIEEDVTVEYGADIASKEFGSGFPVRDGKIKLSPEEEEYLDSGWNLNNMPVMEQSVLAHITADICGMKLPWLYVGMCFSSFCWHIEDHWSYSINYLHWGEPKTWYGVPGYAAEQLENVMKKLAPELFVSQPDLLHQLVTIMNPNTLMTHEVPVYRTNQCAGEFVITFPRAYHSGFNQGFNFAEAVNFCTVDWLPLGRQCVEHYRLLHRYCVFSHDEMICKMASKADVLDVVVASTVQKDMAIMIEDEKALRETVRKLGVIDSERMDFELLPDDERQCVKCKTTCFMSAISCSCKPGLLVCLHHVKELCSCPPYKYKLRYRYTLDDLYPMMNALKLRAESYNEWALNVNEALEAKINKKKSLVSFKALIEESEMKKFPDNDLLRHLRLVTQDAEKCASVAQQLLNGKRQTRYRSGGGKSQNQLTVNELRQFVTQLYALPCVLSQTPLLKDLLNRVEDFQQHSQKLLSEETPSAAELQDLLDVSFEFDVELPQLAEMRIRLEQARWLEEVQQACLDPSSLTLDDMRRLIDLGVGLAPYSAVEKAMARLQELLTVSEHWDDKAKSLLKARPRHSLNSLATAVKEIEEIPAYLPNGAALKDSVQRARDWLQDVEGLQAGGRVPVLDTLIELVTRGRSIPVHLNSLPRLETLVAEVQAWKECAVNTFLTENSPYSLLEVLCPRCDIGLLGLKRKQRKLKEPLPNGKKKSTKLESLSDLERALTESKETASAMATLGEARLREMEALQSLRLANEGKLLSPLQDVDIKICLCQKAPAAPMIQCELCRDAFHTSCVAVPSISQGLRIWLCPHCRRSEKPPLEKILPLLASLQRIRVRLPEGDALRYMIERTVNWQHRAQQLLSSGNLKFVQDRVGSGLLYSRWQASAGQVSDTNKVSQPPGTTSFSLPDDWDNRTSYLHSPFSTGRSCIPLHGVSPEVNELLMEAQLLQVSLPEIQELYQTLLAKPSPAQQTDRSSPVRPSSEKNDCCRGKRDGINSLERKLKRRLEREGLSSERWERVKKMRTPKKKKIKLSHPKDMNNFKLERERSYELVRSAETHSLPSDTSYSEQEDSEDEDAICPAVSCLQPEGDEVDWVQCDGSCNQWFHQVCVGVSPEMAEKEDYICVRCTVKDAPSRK

With `CNC1CCCN(c2c(F)cc3c(=O)c(C(=O)O)cn(C4CC4)c3c2OC)C1` (configuration not stated), in assay [1], the Potency was 25.6 µM (active). Further, the Potency result in assay [2], in assay [3], in [4], in [5] and in assay [6] was “inactive” each time. Also, the compound was classed as inactive in [7] and in assay [8].
On to `CNC(=O)c1cc(Oc2ccc(NC(=O)Nc3ccc(Cl)c(C(F)(F)F)c3)cc2)ccn1`, for which the Potency entry in [1], in assay [5] and in assay [10] was “inactive” throughout. Also, the figures for the Potency in assay [9], in assay [2] and in assay [3] were 8.91 µM (active), 25.5 µM (active) and 7.58 µM (active), respectively. The compound was classed as inactive in [7] and in assay [8].
Consider `COc1ccc(-c2ccc3cc(C(=O)O)ccc3c2)cc1C12CC3CC(CC(C3)C1)C2`, for which the Potency entry in assay [1], in assay [2], in [5] and in [10] was “inactive” throughout. Moreover, the compound was classed as inactive in [11] and in assay [8]. For the same compound, the activity change, negative = inhibition in assay [4] was -1.33% [at 5.25 µM].
Take `Nc1nc(N)c2nc(CNc3ccc(C(=O)NC(CCC(=O)O)C(=O)O)cc3)cnc2n1` (configuration not stated): the Potency was 21.5 µM (active) in [1] and 55.3 µM (active) in assay [2]. In addition, in assay [12], the activity, negative = inhibition is -994% (active). In addition, the Potency entry in assay [3], in [4] and in assay [6] was “inactive” throughout. Besides, the compound was classed as inactive in assay [13], in assay [14] and in assay [15].
Turning to `CCN(CC)CC#CCOC(=O)C(O)(c1ccccc1)C1CCCCC1` (configuration not stated), the Potency entry in assay [1] and in [10] was “inactive” each time. The activity, negative = inhibition in assay [12] is -11%. The compound was classed as inactive in assay [13], in assay [14] and in [15].
Turning to `O=C(O)CCn1c2c(c3ccccc31)C[C@H](NS(=O)(=O)c1ccc(F)cc1)CC2`, the Potency result in assay [1] is “inactive”. Besides, the outcome in [16], in assay [7] and in [8] was inactive.
Take `CC(=O)[C@H]1CC[C@H]2[C@@H]3CCC4=CC(=O)CC[C@]4(C)[C@H]3CC[C@]12C`: the Potency entry in assay [1] and in [10] was “inactive” each time. The activity, negative = inhibition in assay [12] is -4.17%. Moreover, the result in assay [14] and in assay [15] was inactive.
As to `Nc1nc(=S)c2[nH]cnc2[nH]1`, the Potency result in assay [1], in assay [3], in assay [5] and in [10] was “inactive” each time. Further, the Potency in assay [4] was 4.15 µM (active) and 3.3 µM (active). In addition, the call in [7] and in assay [8] was inactive.
For the compound `CCN(CC)CCn1c(=O)c(Cc2ccc(OC)cc2)nc2ccccc21`, the Potency entry in assay [1], in assay [6] and in assay [10] was “inactive” each time. In assay [12], the activity, negative = inhibition is -17%. Besides, the compound was classed as inactive in [13], in [14] and in assay [15].
With `CCCCS(=N)(=O)CCC(N)C(=O)O` (configuration not stated), the Potency entry in assay [1] and in [10] was “inactive” in each case. The activity, negative = inhibition in [12] is -3.95%. Also, the result in assay [13], in assay [14] and in assay [15] was inactive.
Take `CCCCc1oc2ccc(NS(C)(=O)=O)cc2c1C(=O)c1ccc(OCCCN(CCCC)CCCC)cc1`: the Potency entry in [1], in assay [9] and in assay [10] was “inactive” in each case. Moreover, the outcome in assay [16] is “inactive; activator”. In addition, in assay [8], the compound was called inactive.
Take `O=P(O)(O)C(O)(Cc1cccnc1)P(=O)(O)O`: the Potency entry in [1], in assay [5] and in assay [6] was “inactive” in each case. In addition, the outcome in assay [16] is “inactive [at 4.91 µM]”. In addition, the compound was classed as inactive in assay [8].

The record behind these values is PubChem BioAssay (NCATS).
